# What was measured:
# [1] = tested on: Human papillomavirus type 1a protein E7 (residues 44-93); assay: small molecules binding HPV E7 44-93 – biochemical, small-molecule microarray, residues 44-93, 635 nm fluorescence, primary screen (AID 1108); settings: fluorescence 635 nm, higher = more signal;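 note: E7 fragment applied at 1 µg/mL in TBST for 1 h at 4 C; score combines spot fluorescence with its signal to noise ratio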
# [2] = hepatitis C replication reporter changes, two-sided – Huh7 cells, luciferase reporter, HCV replication inhibitor project, primary screen (AID 1109); settings: Huh7 HCV replicon luciferase reporter, 48 h; higher = more signal;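 note: huh7 hepatoma cells harbouring a luciferase neomycin HCV replicon reporter; luciferase luminescence as measure of HCV replicon replication; test concentration not given here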
# [3] = target: Left-right determination factor 2 (Homo sapiens) (UniProt O00292); assay: small molecules binding LEFTY2 protein – biochemical, small-molecule microarray, 635 nm fluorescence scan, primary screen (AID 1110); settings: higher = more signal
# [4] = target: Calmodulin-1 (Homo sapiens) (UniProt P0DP23); assay: small molecules binding calmodulin-1 with EGTA – biochemical, small-molecule microarray, Cy5-labelled CALM1, profiling panel (AID 1111); settings: Cy5-CALM1 binding fluorescence, higher = more signal;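 note: labelled calmodulin applied in Tris saline Tween buffer holding calcium plus EGTA and DTT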
# [5] = target: Calmodulin-1 (Homo sapiens) (UniProt P0DP23); assay: small molecules binding Ca-loaded calmodulin-1 – biochemical, small-molecule microarray, Cy5-labelled CALM1, plus calcium, artefact control for SMM control-protein annotation, profiling panel (AID 1112); settings: Cy5-CALM1 binding fluorescence, higher = more signal;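 note: score merges spot fluorescence with signal to noise from triplicate slides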
# [6] = probe aWnt5a binding to arrayed compounds – biochemical, biotinylated probe, 635/667 nm fluorescence, primary screen (AID 1113); settings: small-molecule microarray, higher = more signal;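 note: score merges 667 nm fluorescence intensity with signal-to-noise per printed feature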
# [7] = probe aShh binding to arrayed compounds – biochemical, biotinylated probe, 635/667 nm fluorescence, primary screen (AID 1114); settings: small-molecule microarray, higher = more signal;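 note: probe is biotin-labelled aShh protein from a stem cell growth factor screen; measures binding of labelled protein to compounds printed on the slide; score merges feature fluorescence at 667 nm with signal-to-noise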
# [8] = probe aNog binding to arrayed compounds – biochemical, biotinylated probe, 635/667 nm fluorescence, primary screen (AID 1115); settings: small-molecule microarray, higher = more signal;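 note: probe is biotinylated aNog protein used at 0.15 µg/mL for 1 h at 4 C; z-score combines 667 nm fluorescence of each spot with its signal to noise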
# [9] = target: Torsin-1A-interacting protein 1 (Homo sapiens) (UniProt Q5JTV8); assay: compound microarray binding of lysate hLAP1 – cell lysate, small-molecule microarray, COS7 lysate, 635/667 nm fluorescence, primary screen (AID 1116); settings: 635 nm fluorescence, higher = more signal
# [10] = target: Alpha-bungarotoxin (Bungarus multicinctus) (UniProt P60615); assay: compounds binding labelled alpha-BTX control protein – biochemical, small-molecule microarray, Alexa647 label, 635/667 nm fluorescence, artefact control for SMM control protein annotation, profiling panel (AID 1117); settings: alpha-BTX-A647 binding fluorescence, higher = more signal
# Alpha-bungarotoxin (Bungarus multicinctus), sequence (P60615 whole entry, looked up): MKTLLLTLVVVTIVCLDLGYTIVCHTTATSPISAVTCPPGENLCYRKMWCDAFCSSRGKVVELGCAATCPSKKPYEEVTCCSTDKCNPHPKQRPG
# Left-right determination factor 2 (Homo sapiens), sequence (O00292 whole entry, looked up): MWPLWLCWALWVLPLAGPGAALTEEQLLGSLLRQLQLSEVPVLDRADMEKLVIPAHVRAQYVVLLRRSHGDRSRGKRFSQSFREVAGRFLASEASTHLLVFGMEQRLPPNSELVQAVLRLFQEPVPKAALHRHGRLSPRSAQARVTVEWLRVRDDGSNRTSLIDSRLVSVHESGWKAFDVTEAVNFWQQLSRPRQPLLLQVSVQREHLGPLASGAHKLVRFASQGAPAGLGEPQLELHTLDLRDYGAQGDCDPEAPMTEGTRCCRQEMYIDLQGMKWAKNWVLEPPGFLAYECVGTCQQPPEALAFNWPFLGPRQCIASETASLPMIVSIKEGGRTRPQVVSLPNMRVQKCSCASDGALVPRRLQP
# Torsin-1A-interacting protein 1 (Homo sapiens), sequence (Q5JTV8 whole entry, looked up): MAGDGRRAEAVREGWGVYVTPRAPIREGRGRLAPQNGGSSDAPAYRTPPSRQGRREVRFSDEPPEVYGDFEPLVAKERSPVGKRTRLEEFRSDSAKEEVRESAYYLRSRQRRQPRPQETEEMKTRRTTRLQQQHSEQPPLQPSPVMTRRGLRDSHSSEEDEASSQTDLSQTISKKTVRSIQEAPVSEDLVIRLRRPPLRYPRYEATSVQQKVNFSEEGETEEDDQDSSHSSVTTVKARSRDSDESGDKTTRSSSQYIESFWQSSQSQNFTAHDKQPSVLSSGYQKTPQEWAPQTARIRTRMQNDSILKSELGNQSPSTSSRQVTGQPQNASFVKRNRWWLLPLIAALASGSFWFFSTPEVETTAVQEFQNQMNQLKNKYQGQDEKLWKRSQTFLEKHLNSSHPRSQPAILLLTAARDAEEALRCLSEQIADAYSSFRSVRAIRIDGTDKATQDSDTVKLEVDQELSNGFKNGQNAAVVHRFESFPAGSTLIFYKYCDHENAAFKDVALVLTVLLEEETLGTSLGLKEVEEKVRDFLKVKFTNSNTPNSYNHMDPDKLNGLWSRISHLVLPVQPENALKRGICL
Compound,composite z-score [1],z-score [2],composite z-score [3],composite z-score [4],composite z-score [5],composite z-score [6],composite z-score [7],composite z-score [8],composite z-score [9],composite z-score [10]
COc1cc(Cc2cc3c(c(CCc4ccccc4)n2)[Si](C(C)C)(C(C)C)O[C@H]3c2ccccc2)cc(OC)c1OC,-1.18,-2.37,0.151,-0.448,-0.425,-0.0107,-0.138,-0.0827,0.415,0.537
C=CC[C@]1(C(=O)NCCN2CCOCC2)N=C(c2ccc(OCCCO)cc2)O[C@H]1c1ccccc1,1.35,-0.633,0.66,0.0631,-0.442,0.212,0.398,-0.103,1.24,0.429
COC(=O)[C@@]1(Cc2ccccc2)[C@H]2c3cc(C(=O)N(C)C)n(Cc4ccc(Cl)c(C(F)(F)F)c4)c3C[C@H]2CN1C(=O)c1ccccc1,1.37,-2.61,0.533,1.49,1.06,0.315,1.24,1.91,0.636,0.995
CN1C(=O)C2C(C1=O)C1C=C(CCCO)C2C(C2CC2)N1C (stereo not given),-0.524,0.669,-0.151,0.394,0.535,-0.328,0.0062,-0.0477,2.83,-0.685
Cc1ccc(S[C@]2(C(=O)NC3CC3)CC(=O)N(C3Cc4ccccc4C3)[C@@H]2c2ccc(CO)cc2I)cc1,0.451,-2.14,-1.05,2.09,-0.628,-0.0758,-0.375,0.144,-0.623,-0.0871
CCCCC(=C=CC[C@@H](O)c1ccccc1OCCO)C[C@@H](O)c1ccccn1,0.361,-1.61,-0.139,-0.408,-0.669,-0.113,-0.0904,-0.108,-0.194,0.888
COC(=O)C1=CC(c2ccc(CO)cc2)=CC(C2CC2)N(Cc2cc3c(cc2Br)OCO3)C=C1C(=O)OC (stereo not given),1.32,-1.41,0.568,2.06,0.631,0.0251,0.254,0.564,2.15,2.47
C[C@]1(C(=O)NC2CC2)c2ccccc2C(=O)N(Cc2cc(F)cc(C(F)(F)F)c2)[C@H]1c1ccc(CO)cc1,1.49,-0.782,-1.59,-0.448,0.0045,-0.187,-0.469,-0.658,-0.65,-0.442
C=CCNC(=O)[C@H]1[C@@H]2C(=O)O[C@@H](c3ccccc3)[C@@H](c3ccccc3)N2[C@@H](c2ccc(O)cc2)[C@]12C(=O)N(C(=O)OCCOC)c1ccc(C#Cc3ccc(OC)cc3)cc12,1.33,-1.09,0.254,1.38,-0.0807,-0.001,0.229,-0.477,0.42,0.286
CC(C)N1C(=O)[C@@]2(Cc3ccccc31)c1ccccc1C(=O)N(Cc1ccccc1)[C@H]2c1ccc(CO)cc1,0.256,-0.656,0.159,-0.439,-0.445,-0.124,-0.64,-0.218,0.0896,0.648
COC(=O)[C@@]1(Cc2ccc(F)cc2)[C@@H]2C(=CC(=O)[C@H]2CC(=O)C(=O)N2CCCC2)CN1C(=O)c1ccccc1,1.47,-2.78,0.643,1.38,-0.24,0.625,0.761,2.06,1.25,0.683
O=C(NC1CC1)[C@@H]1c2ccccc2C(=O)N(C2CCCCC2)[C@H]1c1ccc(CO)cc1,0.178,-2.14,0.0863,0.576,0.109,-0.176,-0.321,-0.16,0.482,1.5
CC(C)(C)OC(=O)CC[C@]1(C(N)=O)N=C(c2ccc(OCCCO)cc2)O[C@H]1c1ccccc1N=[N+]=[N-],0.97,0.697,-0.143,1.53,1.1,0.0371,0.232,0.886,0.791,1.43

# From PubChem BioAssay
